PubChem BioAssay (EPA / NIEHS)
Where “and” joins values, the source holds several entries; their conditions need not be identical. Identical values can stand only once. A structure can be active in one record and inactive in another. Calls of active or inactive are those of the source. How the source made its calls: active means hit-call score of the fitted dose curve at least 0.9, where 1 is the maximum; inactive means score below 0.9.

Assays:
[1] = BSK_CASM3C_SRB: Viability Assessment in the BioMAP Diversity Plus: CASM3C Assay (AID 2283050); conditions: primary human coronary artery smooth muscle cells;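 further: cells exposed to compound for 24 h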
[2] = read-out: Thrombomodulin, THBD (gene 7056); assay: BSK_CASM3C_Thrombomodulin: BioMAP Diversity Plus: CASM3C Assay for Thrombomodulin Biomarker Activity (AID 2283051); conditions: primary human coronary artery smooth muscle cells; actives raise or lower the signal;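 further: thrombomodulin protein level measured by ELISA 24 h after dosing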
[3] = read-out: Tissue Factor, F3 (gene 2152); assay: BSK_CASM3C_TissueFactor: BioMAP Diversity Plus: CASM3C Assay for Tissue Factor Biomarker Activity (AID 2283052); conditions: primary human coronary artery smooth muscle cells; actives raise or lower the signal;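 further: cell surface tissue factor protein level read by ELISA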
[4] = read-out: Urokinase-type plasminogen activator receptor (uPAR), PLAUR (gene 5329); assay: BSK_CASM3C_uPAR: BioMAP Diversity Plus: CASM3C Assay for Urokinase-type plasminogen activator receptor (uPAR) Biomarker Activity (AID 2283054); conditions: primary human coronary artery smooth muscle cells; actives raise or lower the signal;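 further: cell-surface uPAR protein level quantified by ELISA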
[5] = read-out: Vascular cell adhesion molecule 1 (VCAM1), VCAM1 (gene 7412); assay: BSK_CASM3C_VCAM1: BioMAP Diversity Plus: CASM3C Assay for Vascular cell adhesion molecule 1 (VCAM1) Biomarker Activity (AID 2283055); conditions: primary human coronary artery smooth muscle cells; actives raise or lower the signal;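 further: VCAM-1 protein level quantified by ELISA on the cells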
[6] = read-out: Collagen III, COL3A1 (gene 1281); assay: BSK_hDFCGF_CollagenIII: BioMAP Diversity Plus: hDFCGF Assay for Collagen III Biomarker Activity (AID 2283056); conditions: primary human foreskin fibroblasts; actives raise or lower the signal
Summary of the method: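 Human foreskin fibroblast primary cultures sampled 24 h after dosing; Collagen III quantified by ELISA. Signal fitted bidirectionally against DMSO baseline.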

[7] = read-out: Epidermal growth factor receptor (EGFR), EGFR (gene 1956); assay: BSK_hDFCGF_EGFR: BioMAP Diversity Plus: hDFCGF Assay for Epidermal growth factor receptor (EGFR) Biomarker Activity (AID 2283057); conditions: primary human foreskin fibroblasts; actives raise or lower the signal
Summary of the method: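 Primary human foreskin fibroblasts (hDFCGF system), sampled 24 h after dosing; EGFR quantified by ELISA. Bidirectional fit relative to DMSO baseline; SRB total-protein staining in parallel cultures for cytotoxicity.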

[8] = read-out: Interleukin-8 (IL8), CXCL8 (gene 3576); assay: BSK_hDFCGF_IL8: BioMAP Diversity Plus: hDFCGF Assay for Interleukin-8 (IL8) Biomarker Activity (AID 2283058); conditions: primary human foreskin fibroblasts; actives raise or lower the signal
Summary of the method: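 Primary human foreskin fibroblasts (hDFCGF system) dosed with chemical; IL-8 measured by ELISA 24 hours later. Bidirectional curve fitting relative to DMSO baseline; cytotoxicity tracked in parallel cultures by SRB total protein staining.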

[9] = BSK_hDFCGF_Proliferation: Cell Proliferation Assessment in the BioMAP Diversity Plus: hDFCGF Assay (AID 2283059); conditions: primary human foreskin fibroblasts;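 further: curves fitted for both rise and fall of signal versus DMSO baseline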
Summary of the method: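 Primary human foreskin fibroblasts, sub-confluent; […]; 10% TCA fix, 0.1% SRB stain, A560 total protein. Gain/loss fitted bidirectionally vs DMSO control.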

[10] = read-out: Macrophage colony-stimulating factor (MCSF), CSF1 (gene 1435); assay: BSK_hDFCGF_MCSF: BioMAP Diversity Plus: hDFCGF Assay for Macrophage colony-stimulating factor (MCSF) Biomarker Activity (AID 2283060); conditions: primary human foreskin fibroblasts; actives raise or lower the signal
Summary of the method: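 Human foreskin fibroblast primary cultures; M-CSF measured by ELISA 24 hours after chemical dosing. Bidirectional fitting relative to DMSO, with overt cytotoxicity tracked by parallel SRB total-protein staining (0.1% SRB, 10% TCA fixation, 560 nm).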

[11] = BSK_hDFCGF_SRB: Viability Assessment in the BioMAP Diversity Plus: hDFCGF Assay (AID 2283061); conditions: primary human foreskin fibroblasts;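 further: cells exposed to compound for 24 h before the read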
Summary of the method: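 Human foreskin fibroblasts in 96-well plates were treated 24 h. Total protein was measured by 0.1% SRB staining after 10% TCA fixation, read at 560 nm. Data were fitted bidirectionally against DMSO.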

[12] = read-out: TIMP metallopeptidase inhibitor 1 (TIMP1), TIMP1 (gene 7076); assay: BSK_hDFCGF_TIMP1: BioMAP Diversity Plus: hDFCGF Assay for TIMP metallopeptidase inhibitor 1 (TIMP1) Biomarker Activity (AID 2283062); conditions: primary human foreskin fibroblasts; actives raise or lower the signal
Summary of the method: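 Human foreskin fibroblast primary cultures dosed for 24 h; secreted/surface TIMP-1 quantified by ELISA. Bidirectional curve fitting against DMSO baseline; cytotoxicity tracked in parallel cultures by SRB total-protein staining.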

[13] = read-out: Monokine induced gamma interferon (MIG), CXCL9 (gene 4283); assay: BSK_hDFCGF_MIG: BioMAP Diversity Plus: hDFCGF Assay for Monokine induced gamma interferon (MIG) Biomarker Activity (AID 2283063); conditions: primary human foreskin fibroblasts; actives raise or lower the signal
Summary of the method: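 MIG/CXCL9 measured by ELISA 24 h after dosing primary human skin fibroblasts. Activity fitted in both directions against DMSO controls. Cytotoxicity was checked in parallel cultures by SRB staining read at 560 nm.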

[14] = read-out: Vascular cell adhesion molecule 1 (VCAM1), VCAM1 (gene 7412); assay: BSK_hDFCGF_VCAM1: BioMAP Diversity Plus: hDFCGF Assay for Vascular cell adhesion molecule 1 (VCAM1) Biomarker Activity (AID 2283065); conditions: primary human foreskin fibroblasts; actives raise or lower the signal;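 on AC50: VCAM-1 protein level quantified by ELISA after 24 h chemical exposure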
Summary of the method: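 Human foreskin fibroblast primary cells dosed with chemical, VCAM-1 measured by ELISA at 24 h. Bidirectional curve fitting relative to DMSO as negative control/baseline.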

[15] = read-out: Plasminogen activator inhibitor-1 (PAI1), SERPINE1 (gene 5054); assay: BSK_hDFCGF_PAI1: BioMAP Diversity Plus: hDFCGF Assay for Plasminogen activator inhibitor-1 (PAI1) Biomarker Activity (AID 2283066); conditions: primary human foreskin fibroblasts; actives raise or lower the signal
Summary of the method: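 Human foreskin fibroblast primary cells, 24 h chemical exposure; PAI-1 measured by ELISA. Bidirectional fitting relative to DMSO; parallel cultures stained with SRB for total protein to flag overt cytotoxicity.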

[16] = read-out: Intercellular Adhesion Molecule 1 (ICAM1), ICAM1 (gene 3383); assay: BSK_KF3CT_ICAM1: BioMAP Diversity Plus: KF3CT Assay for Intercellular Adhesion Molecule 1 (ICAM1) Biomarker Activity (AID 2283067); conditions: primary human keratinocytes with fibroblasts; actives raise or lower the signal
Summary of the method: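 Human keratinocyte–foreskin fibroblast co-culture was treated for 24 h. Cell-surface ICAM-1 was quantified by ELISA, fitted bidirectionally relative to DMSO. Cytotoxicity was checked in parallel cultures by SRB total-protein staining.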

[17] = BSK_KF3CT_SRB: Viability Assessment in the BioMAP Diversity Plus: KF3CT Assay (AID 2283069); conditions: primary human keratinocytes with fibroblasts;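 further: total protein by sulforhodamine B staining as a cytotoxicity measure; read 24 h after compound addition; fitted for both signal gain and loss against DMSO baseline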
Summary of the method: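 Human keratinocyte and foreskin fibroblast co-culture exposed to chemical for 24 h. Total protein measured in parallel cultures by 0.1% sulforhodamine B staining after 10% TCA fixation, read at 560 nm; bidirectional fit relative to DMSO.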

[18] = read-out: Matrix Metallopeptidase 1 (MMP1), MMP1 (gene 4312); assay: BSK_hDFCGF_MMP1: BioMAP Diversity Plus: hDFCGF Assay for Matrix Metallopeptidase 1 (MMP1) Biomarker Activity (AID 2283064); conditions: primary human foreskin fibroblasts; actives raise or lower the signal
Summary of the method: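 Primary human foreskin fibroblasts exposed to chemicals for 24 h; MMP1 measured by ELISA. Cytotoxicity tracked by SRB staining in parallel cultures; bidirectional fit relative to DMSO.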

[19] = read-out: Interferon-gamma inducible Protein 10 (IP10), CXCL10 (gene 3627); assay: BSK_KF3CT_IP10: BioMAP Diversity Plus: KF3CT Assay for Interferon-gamma inducible Protein 10 (IP10) Biomarker Activity (AID 2283068); conditions: primary human keratinocytes with fibroblasts; actives raise or lower the signal
Summary of the method: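 In a primary skin co-culture of keratinocytes and fibroblasts, IP-10 is quantified by ELISA at 24 h after dosing. SRB staining of parallel wells monitors overt toxicity. Curves are fitted both directions against DMSO.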

Measured: AC50

OCCCCC(F)(F)C(F)(F)C(F)(F)C(F)(F)F
not listed: [18] | [19]
inactive: all other assays above

Cc1ccc(S(=O)(=O)C(I)I)cc1
inactive: [2]
active: [1] 3.42 µM | [3] 1.97 µM | [4] 2.92 µM | [5] 2.46 µM | [6] 6.27 µM | [7] 3.79 µM | [8] 3.51 µM | [9] 208 nM | [10] 2.36 µM | [11] 2.63 µM | [12] 1.62 µM | [13] 2.68 µM | [18] 2.22 µM | [14] 0.942 µM | [15] 2.41 µM | [16] 3.07 µM | [17] 5.19 µM

O=C(O)C(F)(F)C(F)(F)C(F)(F)C(=O)O
active: [11] 1.81 µM and 19.7 µM
not listed: [19]
inactive: all other assays above

CO[Si](C)(CCC(F)(F)C(F)(F)C(F)(F)C(F)(F)C(F)(F)C(F)(F)F)OC
not listed: [19]
inactive: all other assays above

C=C(C)C(=O)OCC(F)(F)C(F)(F)C(F)(F)C(F)F
not listed: [18] | [19]
inactive: all other assays above

NCC(F)(F)C(F)(F)C(F)(F)C(F)(F)C(F)(F)C(F)(F)F
not listed: [19]
inactive: all other assays above

CC(C)CCCC(C)CCO (stereo not given)
active: [1] 32.2 µM | [3] 29.9 µM | [4] 31.3 µM | [5] 31.9 µM | [9] 32800 nM | [16] 36.5 µM | [19] 35.6 µM | [17] 34.4 µM
inactive: all other assays above

CCOC(=O)CC(=O)C(F)(F)C(F)(F)F
not listed: [19]
inactive: all other assays above

FC(F)(F)C(F)(F)C(F)(F)C(F)(F)C(F)(F)C(F)(F)C(F)(F)CCI
active: [6] 2.26 µM | [9] 1.78 µM and 1.25 µM | [10] 1.47 µM | [13] 3.33 µM
inactive: [1] | [2] | [3] | [4] | [5] | [6] | [7] | [8] | [10] | [11] | [12] | [13] | [18] | [14] | [15] | [16] | [17]

O=C=Nc1cccc2c(N=C=O)cccc12
not listed: [18]
inactive: all other assays above

O=C(O)CCC(F)(F)C(F)(F)C(F)(F)C(F)(F)C(F)(F)C(F)(F)C(F)(F)F
active: [11] 2.25 µM
inactive: [1] | [2] | [3] | [4] | [5] | [6] | [7] | [8] | [9] | [10] | [11] | [12] | [13] | [14] | [15] | [16] | [17]
